Values joined by “and” are separate entries in the source; they are usually repeats but may differ in a detail not shown here. Equal values may be shown once. Records with an inconclusive call do not appear. Active and inactive are the calls of the source. Calls follow the shape of the dose curve; as a rule, active = well fitted curve in the direction sought with a large enough effect; inconclusive = small, poorly fitted or top-dose-only effect, or another doubt; inactive = no such curve, though single readings can be large; an effect the other way counts as inactive or inconclusive.
Key:
[1] = qHTS of pediatric cancer cell lines to identify multiple opportunities for drug repurposing: Primary screen for LAN-5 cells (AID 1347100); also: potency is read from the fitted curve at half-maximal effect
How it was run: (§1)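 Cells (500-1,000/well) rested 5 h, then received compounds for 48 h; metabolically active cells were measured by CellTiter-Glo luminescence. Final concentrations spanned up to 46 µM (MIPE, 11-point) or 0.59 nM-46 µM (NPC, 8-point) in primary screens, 11-point in follow-ups.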

[2] = qHTS of pediatric cancer cell lines to identify multiple opportunities for drug repurposing: Primary screen for Rh18 cells (AID 1347102); also: nearly all actives have a fitted effect of over 65% in size; also: potency is read from the fitted curve at half-maximal effect
How it was run: as §1

[3] = qHTS of pediatric cancer cell lines to identify multiple opportunities for drug repurposing: Primary screen for RD cells (AID 1347104); also: nearly all actives have a fitted effect of over 55% in size; also: potency is read from the fitted curve at half-maximal effect
How it was run: (§2)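 Following a 5-hour attachment period, cells at 500-1,000/well received compounds and were cultured for 48 hours. CellTiter-Glo was added and luminescence read to estimate viable, metabolically active cells.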

[4] = qHTS of pediatric cancer cell lines to identify multiple opportunities for drug repurposing: Primary screen for MG 63 (6-TG R) cells (AID 1347105); also: nearly all actives have a fitted effect of over 50% in size; also: potency is read from the fitted curve at half-maximal effect
How it was run: as §2

[5] = qHTS of pediatric cancer cell lines to identify multiple opportunities for drug repurposing: Primary screen for control Hh wild type fibroblast cells (AID 1347106);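 also: series mostly up to about 46 µM; a drop in luminescence marks cytotoxicity and a rise apparent proliferation; nearly all actives have a fitted effect of over 55% in size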
How it was run: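 Viability after 48 h compound treatment at 37C, 500-1,000 cells/well, read as ATP luminescence with CellTiter-Glo. Primary screens used 11-point (MIPE, 0.78 nM-46 µM) or 8-point (NPC, 0.59 nM-46 µM) final concentrations; follow-up screens used 11-point dilutions.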

[6] = qHTS of pediatric cancer cell lines to identify multiple opportunities for drug repurposing: Primary screen for Rh30 cells (AID 1347107); also: series mostly up to about 46 µM; nearly all actives have a fitted effect of over 75% in size
How it was run: as §1

[7] = qHTS of pediatric cancer cell lines to identify multiple opportunities for drug repurposing: Primary screen for BT-12 cells (AID 1347101); also: nearly all actives have a fitted effect of over 25% in size; also: potency is read from the fitted curve at half-maximal effect
How it was run: as §1

[8] = qHTS of pediatric cancer cell lines to identify multiple opportunities for drug repurposing: Confirmatory screen for NB1643 cells (AID 1347109); also: nearly all actives have a fitted effect of over 45% in size; also: potency is read from the fitted curve at half-maximal effect
How it was run: as §1

[9] = qHTS of pediatric cancer cell lines to identify multiple opportunities for drug repurposing: Confirmatory screen for BT-12 cells (AID 1347112); also: nearly all actives have a fitted effect of over 55% in size; also: potency is read from the fitted curve at half-maximal effect
How it was run: as §1

[10] = qHTS of pediatric cancer cell lines to identify multiple opportunities for drug repurposing: Confirmatory screen for LAN-5 cells (AID 1347113); also: nearly all actives have a fitted effect of over 65% in size
How it was run: as §1

[11] = qHTS of pediatric cancer cell lines to identify multiple opportunities for drug repurposing: Confirmatory screen for NB-EBc1 cells (AID 1347115);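 also: cells exposed to compound for 48 h before the viability read; nearly all actives have a fitted effect of over 45% in size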
How it was run: as §1

[12] = qHTS of pediatric cancer cell lines to identify multiple opportunities for drug repurposing: Confirmatory screen for SJ-GBM2 cells (AID 1347116); also: nearly all actives have a fitted effect of over 60% in size
How it was run: (§3)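 Viability measured as metabolically active cells via CellTiter-Glo luminescence following 48 hours of compound exposure, 11-point dilutions in confirmatory testing. 500-1,000 cells/well plated 5 hours before dosing; controls were DMSO and 2.3 µM bortezomib.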

[13] = qHTS of pediatric cancer cell lines to identify multiple opportunities for drug repurposing: Confirmatory screen for BT-37 cells (AID 1347117); also: nearly all actives have a fitted effect of over 55% in size; also: potency is read from the fitted curve at half-maximal effect
How it was run: as §1

[14] = qHTS of pediatric cancer cell lines to identify multiple opportunities for drug repurposing: Confirmatory screen for TC32 cells (AID 1347118);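 also: cells exposed to compound for 48 h before the read; nearly all actives have a fitted effect of over 65% in size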; also: potency is read from the fitted curve at half-maximal effect
How it was run: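 TC32 cells, 500-1,000/well in growth medium, compound-treated 48 h at 37 °C; viability from CellTiter-Glo luminescence. Primary screen: MIPE 11-point (0.78 nM–46 µM final), NPC 8-point (0.59 nM–46 µM final); confirmatory at 11-point dilutions.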

[15] = qHTS of pediatric cancer cell lines to identify multiple opportunities for drug repurposing: Confirmatory screen for MG 63 (6-TG R) cells (AID 1347119); also: nearly all actives have a fitted effect of over 55% in size; also: potency is read from the fitted curve at half-maximal effect
How it was run: as §1

[16] = qHTS of pediatric cancer cell lines to identify multiple opportunities for drug repurposing: Confirmatory screen for control Hh wild type fibroblast cells (AID 1347121); also: nearly all actives have a fitted effect of over 70% in size
How it was run: as §1

[17] = qHTS of pediatric cancer cell lines to identify multiple opportunities for drug repurposing: Confirmatory screen for A673 cells (AID 1347110);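 also: cells exposed to compound for 48 h before the viability read; nearly all actives have a fitted effect of over 65% in size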; also: potency is read from the fitted curve at half-maximal effect
How it was run: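 A673 cells at 500-1,000 cells/well were dosed 5 h after plating, in dilution series up to 46 uM final; primary runs used 8 or 11 points and confirmatory runs used 11 points. Viability was read by CellTiter-Glo luminescence after 48 h, against DMSO and 2.3 uM bortezomib controls.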

[18] = qHTS of pediatric cancer cell lines to identify multiple opportunities for drug repurposing: Confirmatory screen for DAOY cells (AID 1347114); also: nearly all actives have a fitted effect of over 65% in size; also: potency is read from the fitted curve at half-maximal effect
How it was run: as §3

[19] = qHTS of pediatric cancer cell lines to identify multiple opportunities for drug repurposing: Primary screen for OHS-50 cells (AID 1347103); also: nearly all actives have a fitted effect of over 40% in size; also: potency is read from the fitted curve at half-maximal effect
How it was run: as §1

[20] = qHTS of pediatric cancer cell lines to identify multiple opportunities for drug repurposing: Primary screen for Rh41 cells (AID 1347108);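 also: series mostly up to about 46 µM; luminescence drop marks cytotoxic hits; nearly all actives have a fitted effect of over 70% in size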
How it was run: as §2

Measured: Potency

CC(C)OC(=O)OCOP(=O)(CO[C@H](C)Cn1cnc2c(N)ncnc21)OCOC(=O)OC(C)C
inactive: [1] | [2] | [3] | [4] | [5] | [6]

COc1cc2c(Nc3ccc(Br)cc3F)ncnc2cc1OCC1CCN(C)CC1
inactive: [7] | [5] | [6] | [8] | [9] | [10] | [11] | [12] | [13] | [14] | [15] | [16]

CNS(=O)(=O)CCc1ccc2[nH]cc(C3CCN(C)CC3)c2c1
active: [17] 3.69 µM | [14] 13.1 µM
inactive: [2] | [6] | [8] | [9] | [10] | [18] | [11] | [12] | [13] | [15] | [16]

CCCCCCNC(=O)n1cc(F)c(=O)[nH]c1=O
active: [1] 7.5 µM and 9.35 µM
inactive: [2] | [19] | [4] | [5] | [6] | [20]

CC1CC2C3CCC4=CC(=O)C=C[C@]4(C)[C@@]3(F)[C@@H](O)C[C@]2(C)[C@@]1(O)C(=O)CO (stereo not given in full)
active: [17] 2.93 µM
inactive: [1] | [2] | [19] | [4] | [5] | [9] | [10] | [18] | [11] | [12] | [13] | [14] | [15] | [16]

C1CCC(C(CC2CCCCN2)C2CCCCC2)CC1 (stereo not given)
active: [7] 5.5 µM and 30.6 µM | [2] 16.8 µM and 26.4 µM | [19] 13.8 µM and 19.3 µM | [3] 21.1 µM and 29.6 µM | [4] 26.6 µM
inactive: [5] | [6]

CC(C(=O)O)c1ccc2c(c1)CC(=O)c1ccccc1S2 (stereo not given)
inactive: [1] | [2] | [4] | [5] | [6] | [8] | [18] | [11] | [12] | [16]

N=C(N)c1ccc(OCCCCCOc2ccc(C(=N)N)cc2)cc1
active: [7] 2.46 µM and 4.85 µM | [3] 18.7 µM | [9] 3.29 µM | [18] 14.7 µM | [15] 11.7 µM
inactive: [4] | [5] | [6] | [12]

CCC(=O)O[C@]1(C(=O)SCF)[C@H](C)C[C@H]2[C@@H]3C[C@H](F)C4=CC(=O)C=C[C@]4(C)[C@@]3(F)[C@@H](O)C[C@@]21C
active: [17] 1.04 µM
inactive: [1] | [2] | [3] | [4] | [5] | [6] | [20] | [8] | [9] | [10] | [13] | [14] | [15] | [16]

CCC(=O)O[C@]1(C(=O)CCl)[C@@H](C)C[C@H]2[C@@H]3CCC4=CC(=O)C=C[C@]4(C)[C@@]3(F)[C@@H](O)C[C@@]21C
active: [17] 20.8 µM
inactive: [1] | [2] | [3] | [4] | [5] | [6] | [20] | [8] | [9] | [10] | [18] | [11] | [12] | [13] | [14] | [15] | [16]

CC(=O)[C@H]1CC[C@H]2[C@@H]3CCC4=CC(=O)CC[C@]4(C)[C@H]3CC[C@]12C
active: [19] 19.3 µM | [4] 11.8 µM | [14] 5.22 µM
inactive: [5]

CC1=CC(=O)c2ccccc2C1=O
active: [1] 16.8 µM and 23.5 µM | [3] 18.7 µM
inactive: [2] | [4] | [5] | [6]

COc1cnc(NS(=O)(=O)c2ccc(N)cc2)nc1
inactive: [7] | [2] | [19] | [4] | [5] | [6] | [20]

C[C@@H](NCCCc1cccc(C(F)(F)F)c1)c1cccc2ccccc12
inactive: [1] | [2] | [4] | [5] | [6] | [20]

CC(C)Cn1cnc2c(N)nc3ccccc3c21
inactive: [2] | [4] | [5] | [6]

Cc1c(-c2ccc(O)cc2)n(Cc2ccc(OCCN3CCCCCC3)cc2)c2ccc(O)cc12
inactive: [2] | [3] | [5] | [6]

Nc1nc(N)c2nc(CNc3ccc(C(=O)NC(CCC(=O)O)C(=O)O)cc3)cnc2n1 (stereo not given)
inactive: [2] | [4] | [6] | [8] | [10] | [15] | [16]
active: [7] 0.0485 µM | [17] 1.04 µM | [9] 0.928 µM | [14] 0.329 µM

COc1ccc(C(=O)CC(=O)c2ccc(C(C)(C)C)cc2)cc1
inactive: [19] | [4] | [5] | [6] | [8] | [17] | [9] | [10] | [18] | [11] | [12] | [16]

Nc1[nH]c(=O)ncc1F
inactive: [7] | [2] | [19] | [3] | [4] | [5] | [6] | [20] | [8] | [17] | [9] | [18] | [11] | [13] | [14] | [15] | [16]

CCOC(=O)c1ccc(C#Cc2ccc3c(c2)C(C)(C)CCS3)nc1
active: [19] 777 nM and 54.4 nM
inactive: [2] | [3] | [4] | [5] | [6] | [8] | [9] | [10] | [18] | [11] | [13] | [16]

Clc1ccccc1CN1CCc2sccc2C1
active: [7] 1.93 µM
inactive: [2] | [3] | [4] | [5] | [6] | [20]

COc1ccc2cc3[n+](cc2c1OC)CCc1cc2c(cc1-3)OCO2
inactive: [5] | [6]
active: [1] 10.6 µM and 16.6 µM | [19] 4.37 µM and 7.69 µM | [3] 10.5 µM | [4] 26.6 µM

Cc1nnc(NS(=O)(=O)c2ccc(N)cc2)s1
inactive: [5] | [6]

CCOC(=O)[C@H](CCc1ccccc1)N[C@H]1CCc2ccccc2N(CC(=O)O)C1=O
active: [7] 27.3 µM | [19] 24.3 µM | [3] 26.4 µM
inactive: [5]

O[C@@H](CNC[C@H](O)[C@H]1CCc2cc(F)ccc2O1)[C@@H]1CCc2cc(F)ccc2O1
inactive: [5] | [6]
active: [19] 24.3 µM and 27.6 µM | [3] 33.2 µM

Cc1ccc(S(=O)(=O)N[C@@H](Cc2ccccc2)C(=O)CCl)cc1
inactive: [5]
active: [1] 16.6 µM | [19] 19.3 µM | [3] 26.4 µM | [4] 29.6 µM

O=c1oc2c(O)c(O)cc3c(=O)oc4c(O)c(O)cc1c4c23
inactive: [1] | [2] | [19] | [4] | [5] | [6] | [20]

COc1ccc(-c2ccc3cc(C(=O)O)ccc3c2)cc1C12CC3CC(CC(C3)C1)C2
active: [19] 0.0153 µM | [8] 9.27 µM | [17] 5.85 µM | [13] 7.37 µM | [14] 2.08 µM
inactive: [7] | [2] | [3] | [5] | [6] | [20] | [9] | [18] | [16]
